ZTA DNA inh – ZTA (EBV) inhibition in EBNA-1 counter-screen; hit rate 0.15% among 320,000; inhibition, % at 11 µM; ZTA-DNA binding, fluorescence polarization; in the data active = inhibition above about 33%
Target sequence (P03206 whole entry, looked up): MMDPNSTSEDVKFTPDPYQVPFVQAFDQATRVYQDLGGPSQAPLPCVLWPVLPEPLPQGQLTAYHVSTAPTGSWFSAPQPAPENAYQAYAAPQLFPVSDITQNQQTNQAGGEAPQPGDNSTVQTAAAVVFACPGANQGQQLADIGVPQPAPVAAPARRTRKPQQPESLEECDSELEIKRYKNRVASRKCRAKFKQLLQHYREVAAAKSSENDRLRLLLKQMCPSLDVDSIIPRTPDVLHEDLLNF
EBNA-1 inhibitor – EBNA-1 DNA-binding inhibitors, primary screen, biochemical, fluorescence polarization; inhibition, % at 14.8 µM; hit rate 0.34% among 300,000; in the data active = inhibition above about 28%
NR3A LBD binder – binders of NR3A ligand-binding domain, primary screen, biophysical, differential scanning fluorimetry, uHTS; hit rate 2.5% among 340,000; Tm shift relative to glycine control, % at 25 µM; NR3A LBD differential scanning fluorimetry, Tm shift; 0% = protein alone, 100% = glycine-bound protein; AID 1259313, 2017;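 active = melting temperature shift of at least 10% of the positive control shift, at one fixed dose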
dFosB activator – activators of delta FosB homodimer, primary screen, biochemical, fluorescence polarization, TAMRA-CDK5 oligo, single point. hit rate 0.99% among 340,000. purified delta FosB; percent of positive-control signal above neutral wells. activation, % at 25 µM. AID 493131, 2011;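 active = mean activation above about 17%, with every replicate also reaching it, limit read from the data, passing the limit was not always enough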
TPT1 inhibitor – Candida albicans TPT1 enzyme inhibitors, primary screen, biochemical, fluorescence polarization; tRNA 2'-phosphotransferase TPT1 (Candida albicans SC5314); recombinant caTPT1, FP RNA substrate dephosphorylation; inhibition, % at 5 µM; hit rate 0.81% among 300,000;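 active = inhibition above the mean of all tested compounds plus 3 SD, set per screening campaign, cut at about 24% in these data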;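 also: plate controls were DMSO alone for no effect and ferristatin control at 100 nM for full effect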
Rpn11 inh – Rpn11 (PSMD14) deubiquitinase inhibitors, primary screen, biochemical, fluorescence polarization, uHTS; human 26S proteasome, Ub4-pepOG fluorescence polarization; 20S core pre-blocked with epoxomicin; hit rate 0.59% among 360,000; AID 588493, 2011; 26S proteasome non-ATPase regulatory subunit 14 (Homo sapiens), O00487; inhibition, % at 20 µM;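 active = inhibition at 20 µM, scaled to each plate's controls, above about 33%, limit read from the data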
Target sequence (O00487 whole entry, looked up): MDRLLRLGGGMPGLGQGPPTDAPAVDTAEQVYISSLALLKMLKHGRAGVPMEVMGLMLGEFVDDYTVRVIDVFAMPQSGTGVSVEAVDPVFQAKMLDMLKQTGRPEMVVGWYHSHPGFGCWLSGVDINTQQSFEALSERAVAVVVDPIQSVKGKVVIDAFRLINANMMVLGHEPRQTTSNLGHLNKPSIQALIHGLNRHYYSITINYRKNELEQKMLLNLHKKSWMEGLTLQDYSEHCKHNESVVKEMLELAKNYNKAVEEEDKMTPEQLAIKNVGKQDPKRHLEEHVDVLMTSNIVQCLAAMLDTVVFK
* hit, by the source's call; . = no result shown; ! = a repeat was not active. An excerpt weighted towards active compounds, which were near 4.5% of everything screened.

SMILES	ZTA DNA inh	EBNA-1 inhibitor	NR3A LBD binder	dFosB activator	TPT1 inhibitor	Rpn11 inh
O=C(/C=C/c1ccc(O)c(O)c1)c1ccccc1O	5	-10	25*	-9	2	2
CCSc1nsc(NC(=O)Nc2ccc(F)cc2F)n1	-5	-2	0	23*	1	-2
CCN(CC)S(=O)(=O)c1ccc(O)c(NS(=O)(=O)c2ccccc2F)c1	13	3	0	3	-3	2
Cc1ccc(NC(=O)c2ccc(C)cc2)cc1	7	14	-11	5	0	-5
Cc1ccc(NC(=O)Nc2cccc(Cl)c2)c(C(=O)O)c1	10	3	12*	4	-1	0
COc1ccc(NC(=S)NNc2ccc([N+](=O)[O-])cc2S(=O)(=O)Nc2ccc(C)cc2C)cc1	-9	-5	23*	-9	10	22
Cc1cc(C2N=C(N)Nc3nc4ccccc4n32)c(C)n1-c1ccccc1Cl (stereo unspecified)	2	5	12*	76*	-1	1
CCc1ccc(OCC(=O)NC(NC(=S)Nc2ccccc2)C(Cl)(Cl)Cl)cc1 (stereo unspecified)	-11	2	23*	-7	0	-5
CCC(Sc1nc(N)c(NC(=O)c2ccc(OC)cc2)c(=O)[nH]1)C(=O)O (stereo unspecified)	-8	1	0	3	-3	1
Cc1onc(-c2ccccc2)c1C(=O)N/N=C/c1c(F)cccc1Cl	4	-4	2	-1	-3	-1
CN1CCC(=NNC(=O)CSc2ccc(Cl)cc2)CC1	8	2	21*	0	-5	-4
Cc1cc(SCC(=O)c2ccc3c(c2)OCO3)nc2ccccc12	7	-9	-1	2	12	22
COc1ccc(C(=O)Nc2ccc3c(c2)Cc2ccccc2-3)cc1	3	18	17*	2	0	1
O=C(Nc1ccccc1)c1ccc(-c2ccccc2C(F)(F)F)o1	1	2	-3	-15	0	15
O=C1c2ccccc2NC2CCCCCN12 (stereo unspecified)	-9	14	5	2	1	0
CCO[C@H]1OC(C(=O)O)=C[C@@H](c2cn(C(C)=O)c3ccccc23)[C@@H]1CCCO	13	7	13*	-3	0	-13
COc1ccc(-c2nc(-c3ccc(NC(=O)c4ccc(Br)o4)cc3)no2)cc1OC	1	-3	26*	12	5	0
CCc1ccc(NC(=S)N2CCCC(C(F)(F)F)C2)cc1 (stereo unspecified)	-2	-9	-1	-4	-2	-2
CCOc1ccccc1OCCCCOc1ccccc1F	2	-5	25*	6	-2	-12
N#CC1=C(SCC(=O)NC23CC4CC(CC(C4)C2)C3)NC(=O)C(C#N)C12CCCCC2 (stereo unspecified)	6	-6	12*	-7	0	6
CCn1c(=O)c(=O)n(CC)c2cc(S(=O)(=O)Nc3ccc(C)cc3)ccc21	-10	4	0	-2	-1	-3
COc1ccc2ncc(OC(C)=O)cc2c1	4	6	-2	3	3	4
Nc1nonc1-n1nnc(C(=O)N/N=C/c2cccnc2)c1CSc1ccc(Cl)cc1	-5	2	12*	0	-1	-2
Cc1ccc(NC(=O)Nc2ccc(F)c(Cl)c2)cc1	16	6	32*	-14	2	0
O=C(Nc1ccc(O)cc1)/C(=C\C=C\c1ccccc1)NC(=O)c1ccccc1	-4	5	27*	3	-1	-23
SMILES	ZTA DNA inh	EBNA-1 inhibitor	NR3A LBD binder	dFosB activator	TPT1 inhibitor	Rpn11 inh
O=C(CCN1C(=O)/C(=C\c2ccccc2)SC1=S)N1CCCCC1	16	-14	-4	-1	2	17
CC(C)Cn1c(N)c(C(=O)CSc2nc3ncc(Cl)cc3[nH]2)c(=O)n(C)c1=O	3	11	0	-10	1	15
CCN(CC)C(=O)COc1ccc(-c2nnc(Nc3ccc(OC)c(C(=O)NC)c3)c3ccccc23)cc1	-6	-7	6	-16	-3	6
Cc1ccc(-n2nnnc2SCC(=O)NC2CCS(=O)(=O)C2)c(C)c1 (stereo unspecified)	.	.	19*	1	.	2
CC(OC(=O)c1nccnc1N)C(=O)Nc1ccc(S(=O)(=O)N2CCCC2)cc1 (stereo unspecified)	-4	-9	0	-6	2	2
CN(Cc1ccccc1)C(=O)C1CCN(S(=O)(=O)c2cccc3nonc23)CC1	7	2	2	-12	-2	1
COc1ccc(/C=C/C(=O)NC(=S)Nc2cc([N+](=O)[O-])ccc2O)cc1OC	17	5	19*	4	-1	-16
O=C(NNC(=O)c1ccccc1C(=O)O)c1ccc(S(=O)(=O)N2CCCCC2)cc1	.	.	0	-7	.	0
NC(=O)C1CCN(C(=O)C2CCN(C(=O)Nc3ccccc3)CC2)CC1	.	.	0	-4	.	1
CCN1C(=O)C2(C(C(=O)c3cc4ccccc4o3)=C(O)C(=O)N2CCCN(C)C)c2ccccc21 (stereo unspecified)	-2	4	-1	.	0	.
COc1ccccc1NS(=O)(=O)c1cc(NC(=S)Nc2cc(C)cc(C)c2)ccc1Cl	-8	-3	20*	-7	2	1
CC(=O)Nc1ccc(C(=O)Nc2ccc(S(=O)(=O)N3CCOCC3)cc2)cc1	-5	-8	31*	-10	-1	2
COC(=O)c1ccc2nc(Nc3nc4ccc(F)cc4s3)sc2c1	-7	-12	12*	-5	4	-6
O=C(Nc1cccc(S(=O)(=O)Nc2ccc(Cl)cc2)c1)c1ccc(Cl)nc1	-6	-3	21*	-8	-3	1
C#CCOCCOCCOCCNc1nc(N2CCN(C(=O)CCCCCCCCCCNC(=O)[C@H](CO)n3cc(CCCSC)nn3)CC2)nc(N2CCN(C(=O)CCCCCCCCCCNC(=O)[C@H](CCCCN)n3cc(CCO)nn3)CC2)n1	.	.	28*	-263	.	5
Cc1csc(NC(=O)C2CC(=O)N(c3ccc(C)c(C)c3)C2)n1 (stereo unspecified)	5	6	0	-14	2	-5
COc1ccc(Nc2nc(N3CCCC3)nc3ccccc23)c(OC)c1	6	-4	-1	39*	0	11
COc1ccc(OC)c(Nc2c3c(nc4ccccc24)CCC3)c1	-10	8	-4	2	-4	8
CCOC(=O)c1ccccc1NC(=O)COC(=O)CCC(=O)c1ccc(C)cc1	-1	-1	3	-15	-1	12
CCOc1ccccc1/C=N/NC(=O)c1c(C)nc2ccc(Br)cn12	-18	3	1	-3	-1	-7
Cc1ccc(N=CC=C2OC(C)(C)C(C)(C)O2)c(C)c1	16	-4	15*	-3	1	2
